Assay [1] addresses Albumin (Bos taurus) (UniProt P02769). As to the kind of experiment: compounds binding labelled BSA control protein – biochemical, small-molecule microarray, Alexa647 label, 635/667 nm fluorescence, artefact control for SMM control protein annotation, profiling panel (AID 1118).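 Further: score merges 667 nm emission intensity and signal-to-noise per printed compound spot.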 The following applies: BSA-A647 binding, fluorescence 635 nm, higher = more signal.
A short description of assay [2]: probe aXIP binding to arrayed compounds – biochemical, NeuroSMM set, 635/667 nm fluorescence, primary screen (AID 1119).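 Further: probe is the protein aXip251-270 applied at 1 µg/mL to compound-printed slides; binding of probe to printed compounds measured as 667 nm fluorescence plus signal to noise.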 As to conditions: small-molecule microarray, higher = more signal, called active from +8 up or from −8 down.
The nature of assay [3]: probe aNOTCH3 binding on compound microarray – biochemical, small-molecule microarray, 635/667 nm fluorescence, primary screen (AID 1120).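 Further: probe is a biotin-tagged antibody raised against NOTCH3 rather than NOTCH3 protein; score merges spot fluorescence near 667 nm with spot signal to noise.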 As to conditions: higher = more signal.
The nature of assay [4]: probe aNOTCH2 binding on compound microarray – biochemical, small-molecule microarray, 635/667 nm fluorescence, primary screen (AID 1121).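 Further: score merges feature fluorescence read at 667 nm with its signal to noise.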 As to conditions: higher = more signal.
For assay [5], the target named is Carbonic anhydrase 2 (Homo sapiens) (UniProt P00918). Briefly: compounds binding carbonic anhydrase 2 – biochemical, small-molecule microarray, Alexa647-labelled CAII, profiling panel (AID 1122). As to conditions: CAII-A647 binding fluorescence, higher = more signal.
Assay [6] is described as follows: COS7 lysate on small-molecule microarray, probe aHis, 635 nm (AID 1123).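 Further: z-score combines 667nm fluorescence intensity with signal-to-noise per printed compound spot.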 As to conditions: COS7 cell lysate, fluorescence, higher = more signal.
A short description of assay [7]: probe aLAP1 signal on lysate-treated microarray – cell lysate, small-molecule microarray, COS7 lysate, primary screen (AID 1124).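 Further: lysate comes from COS7 cells expressing LAP1 and is applied at 0.3 µg/mL; score merges spot fluorescence near 667 nm with signal-to-noise over triplicate slides.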 The following applies: probe aLAP1, fluorescence, higher = more signal.
Assay [8] deals with Sam68 (KHDRBS1). As to the kind of experiment: compounds binding KHDRBS1 protein – biochemical, small-molecule microarray, 635 nm fluorescence, primary screen (AID 1125).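 Further: score merges 667 nm channel intensity with signal to noise over triplicate slides.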 The following applies: higher = more signal.
For assay [9], the system named is Chordin-like protein 2 (CHRDL2). Briefly: compounds binding chordin-like 2 – biochemical, small-molecule microarray, 635 nm fluorescence, primary screen (AID 1126).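 Further: printed compound slides probed with Chrdl2 protein at 4 µg/mL for 1 h at 4 C; score merges 667 nm emission intensity with signal to noise over three replicate slides.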 The following applies: fluorescence 635 nm, higher = more signal.
In assay [10] the target is Concanavalin-A (Canavalia ensiformis) (UniProt P02866). As to the kind of experiment: compounds binding concanavalin A lectin – biochemical, small-molecule microarray, Alexa647 label, 635 nm, artefact control for SMM control protein annotation, primary screen (AID 1127).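 Further: z combines 667 nm emission intensity with signal-to-noise across three replicate slides.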 As to conditions: ConA-A647 binding fluorescence, higher = more signal.

The source made the active and inactive calls.

Sequence of Concanavalin-A (Canavalia ensiformis) (P02866 whole entry, looked up): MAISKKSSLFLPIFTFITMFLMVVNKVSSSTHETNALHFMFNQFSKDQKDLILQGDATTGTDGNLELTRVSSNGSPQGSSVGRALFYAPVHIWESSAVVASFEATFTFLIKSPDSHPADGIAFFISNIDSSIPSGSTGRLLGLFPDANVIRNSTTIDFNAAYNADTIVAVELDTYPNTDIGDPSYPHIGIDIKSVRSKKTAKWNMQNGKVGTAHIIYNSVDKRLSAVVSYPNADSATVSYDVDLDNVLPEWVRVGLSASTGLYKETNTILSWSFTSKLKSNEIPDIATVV
Sequence of Albumin (Bos taurus) (P02769 whole entry, looked up): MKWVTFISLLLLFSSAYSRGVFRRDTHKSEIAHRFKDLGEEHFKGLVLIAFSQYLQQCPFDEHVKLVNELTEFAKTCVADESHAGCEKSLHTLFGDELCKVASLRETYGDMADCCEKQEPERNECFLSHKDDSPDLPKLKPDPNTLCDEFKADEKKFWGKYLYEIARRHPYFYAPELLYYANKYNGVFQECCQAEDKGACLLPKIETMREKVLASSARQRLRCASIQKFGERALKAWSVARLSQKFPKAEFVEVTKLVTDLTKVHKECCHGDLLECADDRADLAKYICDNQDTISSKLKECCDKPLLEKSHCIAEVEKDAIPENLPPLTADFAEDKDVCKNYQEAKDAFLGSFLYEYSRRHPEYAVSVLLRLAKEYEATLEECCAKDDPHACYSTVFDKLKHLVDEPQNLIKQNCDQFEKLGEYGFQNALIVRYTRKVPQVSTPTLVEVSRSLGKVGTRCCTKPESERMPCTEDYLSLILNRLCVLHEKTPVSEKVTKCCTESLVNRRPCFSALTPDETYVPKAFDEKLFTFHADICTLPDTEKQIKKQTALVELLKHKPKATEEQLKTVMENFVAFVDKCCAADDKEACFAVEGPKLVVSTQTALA

As for `C#CCCCON=C1C[C@@H](O)[C@@H](O)[C@@H]2[C@@H]3C(=O)N(c4cccc(Oc5ccccc5)c4)C(=O)[C@@H]3CC[C@H]12`, the composite z-score is -0.302 in assay [1]; -0.373 in assay [3]; -0.14 in assay [4]; 0.709 in assay [5]; 0.0922 in [6]; 0.762 in assay [7]. The composite z-score in assay [8] is -0.582; in assay [9], -0.771; in assay [10], -0.387. In addition, in [2], the composite Z-score is 1.27 (inactive).

As for `COC(=O)CC=C[C@@H](C)[C@@H](C=NOC(C)CN1CCCc2nc(C)c(C)cc21)OC` (stereo not given in full), the composite z-score in assay [1] was 0.0374; in assay [3] it was 0.0833; in assay [4], -0.176; in assay [5] it was -0.0864; in assay [6], 0.132; in assay [7], -0.201. The composite z-score in [8] was found to be 0.263; in assay [9], 0.377; in assay [10], 0.458. Besides, the composite Z-score in assay [2] was 0.0236 (inactive).

Take `CC(C)=NO[C@H](C)c1cn([C@H](CO)Cc2ccccc2)nn1`: the composite z-score was 0.364 in assay [1]; -0.0932 in assay [3]; -0.123 in assay [4]; 0.13 in assay [5]; 0.559 in assay [6]; -0.536 in assay [7]. In addition, the composite z-score in assay [8] is 0.444; in assay [9], -0.0691; in [10], 1.1. Besides, the composite Z-score in [2] is -0.178 (inactive).

Turning to `CO[C@@H]1COC(=O)[C@@H]2CCCN2C(=O)[C@@H](C)COC(=O)CC=C[C@H]1C`, the composite z-score was 0.0417 in assay [1]; -0.0362 in [3]; -0.14 in [4]; 0.299 in assay [5]; 0.148 in assay [6]; 0.0496 in assay [7]. For the same molecule, the composite z-score in assay [8] worked out at 1.2; in [9], 0.695; in assay [10] it was 0.325. In addition, in assay [2], the composite Z-score is -0.235 (inactive).

In the case of `O=C1[C@H]2[C@H]3[C@H](O)[C@H](O)CC(=NOCc4ccccc4)[C@@H]3CC[C@H]2C(=O)N1C[C@@H]1CCCO1`, the composite z-score was 0.0904 in [1]; -0.187 in assay [3]; -0.0621 in assay [4]; -0.026 in assay [5]; 0.369 in [6]; 0.279 in assay [7]. For the same molecule, the values for the composite z-score in [8], in [9] and in [10] were -0.361, 0.332 and 0.603, respectively. Besides, in assay [2], the composite Z-score was -0.207 (inactive).

As for `COC(=O)[C@H](C)NC(=O)CCC1CC(OC(=O)NCCc2ccc(F)cc2)CC2(CCCC(COC(=O)NCc3cccc(C(F)(F)F)c3)O2)O1` (stereo not given in full), the composite z-score is 0.0516 in [1]; 0.133 in assay [3]; -0.0652 in assay [4]; 0.193 in assay [5]; 0.702 in assay [6]; -0.363 in assay [7]. In addition, the composite z-score was found to be 0.267 in assay [8], 0.208 in [9] and 0.401 in assay [10]. For the same molecule, the composite Z-score in assay [2] is 0.116 (inactive).

Regarding `COC(=O)[C@H](C)NC(=O)CCC1CC(OC(=O)NCc2ccc3c(c2)OCO3)CC2(CCCC(COC(=O)NCCc3ccccc3OC)O2)O1` (stereo not given in full), the composite z-score was 0.159 in assay [1]; -0.125 in assay [3]; -0.0646 in assay [4]; 0.472 in assay [5]; 1.36 in assay [6]; 0.117 in assay [7]. Moreover, the composite z-score in assay [8] was 0.735; in assay [9], -0.0443; in assay [10] it was -0.706. Also, the composite Z-score in [2] was 0.0923 (inactive).

Take `CO[C@@H]1C=CCC(=O)N2CCC[C@H]2C(=O)OC[C@@H](C)C(=O)OC[C@H]1C`: the composite z-score was -0.709 in [1]; 0.138 in assay [3]; -0.0109 in assay [4]; -0.31 in assay [5]; -0.0865 in [6]; -0.176 in assay [7]. In addition, the composite z-score in assay [8] was 0.465; in assay [9] it was 1.05; in assay [10], -1.08. In assay [2], the composite Z-score was 1.36 (inactive).

For `COC(=O)CC=C[C@@H](C)[C@@H](C=NO[C@H](C)c1cn([C@H](CO)Cc2ccccc2)nn1)OC`, the composite z-score in [1] was 0.113; in assay [3], 0.118; in assay [4] it was -0.118; in [5] it was -0.16; in assay [6] it was 0.188; in [7], 0.456. Moreover, the composite z-score in [8] was found to be 0.804; in assay [9] it was 0.944; in assay [10], 0.254. Also, in assay [2], the composite Z-score was 0.215 (inactive).

As for `CC(CCN1CCCc2nc(C)c(C)cc21)=NO[C@@H](C)c1cc(-c2c(C)cc(C)cc2C)no1`, the composite z-score is 0.177 in [1]; 0.0789 in [3]; -0.0668 in [4]; 0.0276 in assay [5]; 0.517 in [6]; 0.138 in assay [7]. Besides, the results for the composite z-score in [8], in assay [9] and in assay [10] were 1.04, 0.9 and 0.778, respectively. In assay [2], the composite Z-score is 0.121 (inactive).

For the molecule `COC(=O)[C@@H]1CC[C@H](C)[C@@H](c2ccc(C)cc2)N1C(=O)c1ccc(C=NO[C@H](C)c2cn([C@@H]3COC[C@H]3O)nn2)cc1`, the composite z-score in assay [1] is 0.56; in assay [3] it was -0.125; in assay [4] it was -0.117; in [5] it was 0.311; in assay [6], 0.81; in assay [7] it was -0.0293. Besides, the composite z-score in assay [8] is 1.21; in assay [9], 0.389; in assay [10], 0.581. In addition, the composite Z-score in assay [2] is -0.359 (inactive).

As for `COC(=O)CC=C[C@@H](C)[C@@H](C=NO[C@H](C)c1cn([C@H](CO)Cc2ccccc2)nn1)NS(=O)(=O)c1ccc(C)cc1`, the composite z-score in [1] was 0.749; in [3] it was 0.0242; in assay [4], -0.118; in assay [5], -0.276; in assay [6] it was -0.0104; in assay [7], 0.78. Besides, the composite z-score in [8] is 0.566; in assay [9] it was 0.437; in assay [10], 0.837. Besides, in assay [2], the composite Z-score was 0.863 (inactive).

In the case of `Cc1cc2c(nc1C)CCCCN2CC(C)ON=C[C@@H](C)[C@H](OCc1ccccc1)C(C)C` (stereo not given in full), the composite z-score in assay [1] was -0.256; in [3] it was -0.545; in [4] it was -0.237; in [5] it was -0.523; in assay [6], -0.602; in [7], -0.708. Besides, the results for the composite z-score in assay [8], in assay [9] and in assay [10] were -0.465, -2.12 and -1.34, respectively. Besides, the composite Z-score in assay [2] is -0.77 (inactive).

These data come from PubChem BioAssay.
